# Methyltransferases – Primary Screen for Target Class Profiling of Small Molecule Inhibitors of Methyltransferases; purified enzyme, MTase-Glo SAH luminescence; active compounds read low; AID 1745853, 2022; calls only at 40 µM; 3.9% of 25,000 active; call rule not given here
#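 Each enzyme was reacted with SAM and its substrate, with compounds tested once at 40 uM; SAH formed was read by MTase-Glo luminescence.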
# MTase-Glo ctr – inhibits MTase-Glo coupling enzymes without methyltransferase; MTase-Glo coupled enzymes, SAH conversion luminescence, no MTase; 6% of 180 active; AID 1745851; shares compounds with Methyltransferases; Potency, µM (series often up to 57.3 µM), for the others: top-dose activity change, negative = inhibition, usual class: inhibitors; active = well fitted inhibition curve with a large enough effect; inconclusive = small, poorly fitted or top-dose-only effect; also: potency is read from the fitted curve at half-maximal effect
# Numbers without * were called inactive; i = inactive; ? = inconclusive; + = active, no number; [ ] = dose if it differs, or a comment. The sample as a whole holds a higher share of hits than the screen did. % is scaled to controls: 0 for no effect and ±100 for the full control effect.
SMILES,Methyltransferases,others
Cc1cc(C)cc(NC(=O)CCc2nnc3n(Cc4ccccc4)c(=O)c4ccccc4n23)c1,i,
CC1(C(=O)NC2CCCC2)Cn2c(cc3ccccc32)C(=O)N1CCc1cccs1 (stereo not given),i,
COc1ccc(CN2C(=O)c3c(-n4cccc4)c4ccccc4n3CC2(C)C(=O)NC2CCCC2)cc1 (stereo not given),i,
Cc1ccc(NC(=O)N2Cc3c(sc4c3CCCC4)-n3cccc3C2c2ccc(F)cc2)cc1 (stereo not given),i,
CC(C)n1c(=O)c2ccc(C(=O)NC3CCCCC3)cc2n2c(=O)n(Cc3ccc(Cl)cc3)nc12,i,
CCCn1c(=O)c2cc(Cl)ccc2n2c(=O)n(Cc3cccc(Cl)c3)nc12,i,
CN(C)CCNC(=O)c1ccnc(-c2nnc3ccc(N(C)c4ccccc4)nn23)c1,+,MTase-Glo ctr=-7%[85.7 µM]
CC1(C(=O)NCc2ccccc2)Cn2c(cc3ccccc32)C(=O)N1C1CCN(Cc2ccccc2)CC1 (stereo not given),i,
Cc1cccc(Cn2nc3n(CCc4ccccc4)c(=O)c4ccccc4n3c2=O)c1,i,
CCOCCCNc1nc2c(S(=O)(=O)c3c(C)cc(C)cc3C)nnn2c2ccccc12,i,
O=C(O)Cc1c(-c2ccccc2)c2cc(Br)ccc2[nH]c1=O,i,
CCOC(=O)c1ccc(NS(=O)(=O)c2ccc3c(c2)n(C)c(=O)n3C)cc1,i,
C=C(C)C(=O)O[C@H]1[C@H]2C(=C)C(=O)O[C@@H]2/C=C(\CO)CC/C=C(/C=O)[C@@H]1O,i,
CCCn1c(=O)c2ccc(C(=O)NC(C)C)cc2n2c(=O)[nH]nc12,i,
Cc1ccc(N2CCN(S(=O)(=O)c3cc4c(cc3C)n(C)c(=O)n4C)CC2)c(C)c1,i,
Cc1ccc(N2CCN(S(=O)(=O)c3cc4[nH]c(=O)[nH]c4cc3Cl)CC2)c(C)c1,i,
COc1ccc(-c2n[nH]n3c2nc(=O)c2ccc(C(=O)NCc4ccc5c(c4)OCO5)cc23)cc1,i,
COc1ccc(NC(=O)CCc2ccnc(N3CCCC3)c2)c(OC)c1,+,MTase-Glo ctr=0%
CCc1cccc(N2C(=O)CSc3c(c4ccccc4n3C)C2C(=O)NCCCOC(C)C)c1 (stereo not given),i,
Cn1ncc2c(N3CCN(S(N)(=O)=O)CC3)nc(C3CCCC3)nc21,+,MTase-Glo ctr=?
Cn1c(=O)c2ccc(C(=O)NC3CCCC3)cc2n2c(SCC(=O)c3ccccc3)nnc12,i,
COC(=O)c1cc2n(n1)CC(C)(C(=O)NC1CCCCC1)N(c1cc(OC)cc(OC)c1)C2=O (stereo not given),i,
O=C1N(Cc2ccc(F)c(F)c2)CCCC12CCN(c1nc3ccccc3o1)C2 (stereo not given),i,
Cc1ccc(NC(=O)N2Cc3c(sc4c3CCCC4)-n3cccc3C2c2cccc(F)c2)cc1F (stereo not given),i,
COc1ccc(N2C(=O)c3cc4sccc4n3CC2(C)C(=O)NC2CCCCCC2)cc1Cl (stereo not given),i,
SMILES,Methyltransferases,others
CC(C)=CC/C=C(\C)[C@H]1CC[C@]2(C)[C@@H]1[C@H](O)C[C@@H]1[C@@]3(C)CC[C@H](O)C(C)(C)[C@@H]3[C@@H](O[C@@H]3O[C@H](CO)[C@@H](O)[C@H](O)[C@H]3O)C[C@]12C,i,
CN1CCC(N2C[C@@H]3C[C@H]2C(=O)N(CC2CC2)c2ccccc2O3)CC1,+,MTase-Glo ctr=-5%[85.7 µM]
CC1(C)CCC(CN2CCN(c3ccc(C(=O)NS(=O)(=O)c4ccc(NCC5CCOCC5)c([N+](=O)[O-])c4)c(Oc4cnc5[nH]ccc5c4)c3)CC2)=C(c2ccc(Cl)cc2)C1,+,
O=C(CCc1nnc2n(Cc3ccccc3)c(=O)c3ccccc3n12)NCCN1CCCC1,i,
COc1cccc(CN2CCCC3(CCN(c4cc(C)nc(N)n4)C3)C2)c1OC (stereo not given),+,MTase-Glo ctr=-1%
O=C(CCc1nnc2n(Cc3ccc(Cl)cc3)c(=O)c3ccccc3n12)NCCc1c[nH]c2ccccc12,i,
COc1ccccc1CN1C(=O)c2nc3ccccc3n2CC1(C)C(=O)NC1CCCCCC1 (stereo not given),i,
O=C(Nc1ccc2c(N3CCOCC3)ncnc2c1)c1cccc(Cl)c1,+,MTase-Glo ctr=-1%
COc1ccccc1CCN1C(=O)c2cc3ccccc3n2CC1(C)C(=O)NCc1ccccc1 (stereo not given),i,
Fc1ccc2c(c1)C1C=CCC1C(c1ccc(Cl)cc1)N2 (stereo not given),i,
Cc1ccc(CNC(=O)C2(C)Cn3nc(C(=O)NCc4cccc(C)c4)cc3C(=O)N2C)cc1 (stereo not given),i,
Cc1ccc(C)c(N2CCN(C(=O)CCc3nnc4n(CCCOC(C)C)c(=O)c5ccccc5n34)CC2)c1,i,
CCCN1C(=O)c2cc(C(=O)NCc3ccc(SC)cc3)nn2CC1(C)C(=O)NC1CCCC1 (stereo not given),i,
COc1cccc2c1OCCCN(Cc1cn(-c3ccccc3)nn1)C2,i,
CC1CCC(NC(=O)C2c3cccn3CC(=O)N2CCC2=CCCCC2)CC1 (stereo not given),i,
COCCN1C(=O)c2c(NC(C)=O)c3cc(OC)ccc3n2CC1(C)C(=O)NC1CCCCCC1 (stereo not given),i,
COc1ccc2c(c1)c(NC(C)=O)c1n2CC(C)(C(=O)NC2CCCC2)N(C2CCCCC2)C1=O (stereo not given),i,
CCCCN1C(=O)c2cc(C(=O)N3CCN(CCC)CC3)nn2CC1(C)C(=O)NC1CCCC1 (stereo not given),i,
CC1=NOC2(CCN(C(=O)c3ccccc3)C2)C1 (stereo not given),i,
Cn1cc(-c2cnc(Nc3cccnc3)c3c2CCO3)cn1,i,
COc1ccccc1CNC(=O)CCc1nnc2n(CCc3ccccc3)c(=O)c3ccccc3n12,i,
COc1cccc(CN2C(=O)c3nc4ccccc4n3CC2(C)C(=O)NC2CCCCC2)c1OC (stereo not given),i,
CC(=O)O[C@H]1C[C@@H](O)C(C)(C)C2C[C@@H](OC(C)=O)[C@]3(C)C(CC[C@@]4(C)[C@H](c5ccoc5)OC(=O)[C@H]5O[C@]543)[C@]21C (stereo not given in full),i,
CC1OC(OC2C(O)COC(O[C@@H]3[C@@H](O)[C@@H](O)[C@H](OC4C(OC(=O)[C@]56CCC(C)(C)CC5C5=CCC7[C@@]8(C)C[C@H](O)[C@H](OC9OC(CO)C(O)C(O)C9O)[C@@](C)(CO)C8[C@H](O)C[C@@]7(C)[C@]5(C)CC6)OCC(O)C4O)O[C@H]3C)C2O)C(O)C(O)C1O (stereo not given in full),i,
c1ccc(CO[C@H]2COCCN(c3nc4ccccc4o3)C2)cc1,+,MTase-Glo ctr=-4%[85.7 µM]
SMILES,Methyltransferases,others
Cc1ccc(Nc2nccc(N(C)c3ccc4c(C)n(C)nc4c3)n2)cc1S(N)(=O)=O,+,
COc1cc(CC(=O)O)ccc1O,i,
O=C(N[C@H](C1CCNCC1)C1CC(O)C1)c1ccc2nccnc2c1 (stereo not given in full),+,MTase-Glo ctr=3%
Cc1cc2c(cc1S(=O)(=O)Nc1ccc(F)cc1)n(C)c(=O)n2C,i,
CC1(C(=O)NC2CCCC2)Cn2cnc(C(=O)NCCC3=CCCCC3)c2C(=O)N1C1CC1 (stereo not given),i,
COc1ccc2cc3n(c2c1)CC(C)(C(=O)NC1CCCCC1)N(Cc1ccc2c(c1)OCO2)C3=O (stereo not given),i,
COc1ccc(OC)c(CNC(=O)c2cc3n(n2)CC(C)(C(=O)NCc2ccccc2)N(C)C3=O)c1 (stereo not given),i,
COc1cccc(OCCCN)c1-c1cc(Nc2cnc(C#N)cn2)n[nH]1,i,

# Source: PubChem (National Center for Advancing Translational Sciences (NCATS))
